# “And” between values parts separate entries of the source, which are not always exact repeats. Equal values may be shown once. Where a name gives a salt, the structure may show the parent alone. The whole screen tested about 5,800 compounds, of which about 620 (11%) showed activity. The list comes from a sample in which actives are over-represented; it also holds similar structures and randomly drawn compounds. A number with no mark means an inactive call.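 Rule for the calls: active = score above a cut-off or among the top three wells of a plate; in these data no inactive exceeds 0.85.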
# System: primary human hepatic stellate cells (donor 1)
# Assay: scaled lipid accumulation score (0 = DMSO-like, 1 = nortriptyline-like); higher = stronger HSC inactivation (lipid re-accumulation), active = hit call of the paper
# Details: 48 h
# [1] = library stock concentration: 1 mM
# [2] = library stock concentration: 10 mM
# [3] = library stock concentration: 3.33 mM
# [4] = library stock concentration: 4.7 mM
# [5] = library stock concentration: 80 uM
# [6] = library stock concentration: 400 uM
# [7] = library stock concentration: 2 mM
smiles,measurement,setting,value
CCC(O)/C=C/C=O (stereo not drawn) [4-hydroxy Hexenal],scaled lipid accumulation score,[1],≤ 0
CCCCC[C@H](O)/C=C/[C@H]1[C@H](O)CC(=O)[C@@H]1CCCCCCC(=O)NCCO [Prostaglandin E1 Ethanolamide],scaled lipid accumulation score,[1],≤ 0
O=c1cc(-c2ccc(O)cc2)oc2cc(O[C@@H]3O[C@H](CO)[C@@H](O)[C@H](O)[C@H]3O)cc(O)c12 [Cosmosiin],scaled lipid accumulation score,[2],0.333
CC(C)=CCC/C(C)=C\CO [Nerol],scaled lipid accumulation score,[2],≤ 0
CC(C)=CCC/C(C)=C/CC/C(C)=C/CC[C@]1(C)CCc2cc(O)c(C)c(C)c2O1 [.gamma.-Tocotrienol],scaled lipid accumulation score,[1],≤ 0
CC12CC3CC(C)(C1)CC(N)(C3)C2,scaled lipid accumulation score,[2],0.869 (active)
NC12CC3CC(CC(C3)C1)C2 [Symmetrel],scaled lipid accumulation score,[2],0.158
NC12CC3CC(CC(C3)C1)C2 [Amantadine hydrochloride],scaled lipid accumulation score,[2],0.29 and 0.659
same,scaled lipid accumulation score,library stock concentration: 10.7 mM,0.031
CC12CC3CC(C)(C1)CC(N)(C3)C2 [Memantine Hydrochloride],scaled lipid accumulation score,,0.399
CC12CC3CC(C)(C1)CC(N)(C3)C2 [Memantine hydrochloride],scaled lipid accumulation score,library stock concentration: 9.3 mM,0.689
same,scaled lipid accumulation score,[2],0.344 and 0.653 and 0.597
NC12CC3CC(CC(C3)C1)C2 [Amantadine HCl],scaled lipid accumulation score,[3],≤ 0
same,scaled lipid accumulation score,[2],0.042
CC12CC3CC(C)(C1)CC(N)(C3)C2 [Memantine HCl],scaled lipid accumulation score,[3],0.012
same,scaled lipid accumulation score,[2],0.415
CC12CC3CC(C)(C1)CC(N)(C3)C2.Cl [Memantine hydrochloride],scaled lipid accumulation score,[2],1.05 (active)
NC12CC3CC(CC(C3)C1)C2 [Adamantamine fumarate],scaled lipid accumulation score,,0.029
COC(=O)CCCCCCC1C(O)CC(O)C1CCC(O)C#Cc1ccccc1F (stereo not drawn),scaled lipid accumulation score,[1],≤ 0
NC(=S)NCCC[C@H](N)C(=O)O [Thiocitrulline [L-Thiocitrulline]],scaled lipid accumulation score,library stock concentration: 26.1 mM,0.069
NC(=S)NCCC[C@H](N)C(=O)O [L-Thiocitrulline (hydrochloride)],scaled lipid accumulation score,[1],0.048
Cc1cccc(CC(=O)N2CCc3c2ccc(-c2cn(C)c4ncnc(N)c24)c3F)n1,scaled lipid accumulation score,[3],≤ 0
same,scaled lipid accumulation score,[2],≤ -0.001
CCC(CC)CNc1cc(C(=O)NCCN(C)C)cc(S(=O)(=O)Nc2ccc(OC)cc2)c1,scaled lipid accumulation score,[2],0.996 (active)
CCN(CC)CCNC(=O)c1ccc(NS(C)(=O)=O)cc1 [Sematilide monohydrochloride monohydrate],scaled lipid accumulation score,[2],≤ -0.07
COc1cc(C(=O)NCc2ccc(OCCN(C)C)cc2)cc(OC)c1OC [Trimethobenzamide hydrochloride],scaled lipid accumulation score,,≤ 0
same,scaled lipid accumulation score,[4],0.028
same,scaled lipid accumulation score,[2],≤ 0
"O=c1[nH][nH]c2nnc(-c3c(-c4ccccc4)nn4ccccc34)cc12 [ERK Inhibitor II, Negative Control]",scaled lipid accumulation score,[3],≤ 0
C=CC[N+]1([C@H]2C[C@H]3[C@@H]4CC[C@H]5C[C@H](O)[C@@H](N6CCOCC6)C[C@]5(C)[C@H]4CC[C@]3(C)[C@H]2OC(C)=O)CCCC1 [Rocuronium Bromide],scaled lipid accumulation score,[3],≤ 0
same,scaled lipid accumulation score,[2],≤ 0
COc1ccc(C2(O)OC(=O)C(c3ccc4c(c3)OCO4)=C2Cc2cc(OC)c(OC)c(OC)c2)cc1 (stereo not drawn),scaled lipid accumulation score,[2],0.037
CCCCCCCCCCCC(=O)CC(=O)N[C@H]1CCOC1=O [N-3-oxo-tetradecanoyl-L-Homoserine lactone],scaled lipid accumulation score,[1],≤ 0
CC/C=C\C/C=C\C/C=C\CCCCCCCCCCCC(=O)O [Docosatrienoic acid (22:3 n-3)],scaled lipid accumulation score,[1],≤ -0.021
COc1cccc2c1[C@@H]1CN(CCCCn3c(=O)[nH]c4c(sc5ncc(-c6ccccc6)nc54)c3=O)C[C@@H]1CO2.Cl [Fiduxosin hydrochloride],scaled lipid accumulation score,[2],0.863 (active)
COc1ccc(/C=C/c2ccccc2F)cc1,scaled lipid accumulation score,[1],0.063
C/N=C(/NC#N)NCCSCc1csc(NC(=N)N)n1 [Tiotidine],scaled lipid accumulation score,library stock concentration: 6.4 mM,≤ -0.006
same,scaled lipid accumulation score,[2],0.044
COc1cc2c(NC3CCN(C(C)C)CC3)nc(C3CCCCC3)nc2cc1OCCCN1CCCC1,scaled lipid accumulation score,[5],≤ 0
same,scaled lipid accumulation score,[6],≤ 0
same,scaled lipid accumulation score,[7],0.354
same,scaled lipid accumulation score,[2],0.14
COc1cc2nc(N3CCCN(C)CC3)nc(NC3CCN(Cc4ccccc4)CC3)c2cc1OC.Cl.Cl.Cl.O,scaled lipid accumulation score,[1],0.804 (active)
COc1cc2nc(N3CCCN(C)CC3)nc(NC3CCN(Cc4ccccc4)CC3)c2cc1OC,scaled lipid accumulation score,[5],≤ 0
same,scaled lipid accumulation score,[6],≤ 0
same,scaled lipid accumulation score,[7],0.569
same,scaled lipid accumulation score,[3],0.42
same,scaled lipid accumulation score,[2],0.096 and 0.353 and 0.204
Nc1nccc(-c2c(-c3ccc(F)cc3)ncn2C2CCNCC2)n1,scaled lipid accumulation score,[3],≤ 0
O=S1(=O)c2cccc3cccc(c23)N1CCCN1CCN(c2ccc(F)cc2)CC1 [Fananserin],scaled lipid accumulation score,[2],0.048
"N=C(N)SCCc1cccc(CCSC(=N)N)c1 [1,3-PBIT (dihydrobromide)]",scaled lipid accumulation score,[1],≤ 0
CS(=O)(=O)O.N=C(N)SCCc1ccc(OCc2ccc([N+](=O)[O-])cc2)cc1 [KB-R7943 mesylate],scaled lipid accumulation score,[2],0.99 (active)
"N=C(N)SCCc1ccc(CCSC(=N)N)cc1 [1,4-PBIT (dihydrobromide)]",scaled lipid accumulation score,[1],0.049
C=CCNC(N)=S [Allylthiourea],scaled lipid accumulation score,[3],≤ 0
same,scaled lipid accumulation score,[2],≤ -0.001
C=CCNC(N)=S,scaled lipid accumulation score,[2],≤ 0
CCCCCCCCCCCCCCNC(=O)C1CCCCC1 [N-Cyclohexanecarbonyltetradecylamine],scaled lipid accumulation score,[1],0.008
CC(C)c1noc(N2CCC(COc3ccc(-c4ccc(S(C)(=O)=O)cc4)nc3)CC2)n1,scaled lipid accumulation score,[3],0.019
same,scaled lipid accumulation score,[2],0.16
Oc1cc(O)c(Cl)cn1 [Gimeracil],scaled lipid accumulation score,[3],0.014
same,scaled lipid accumulation score,[2],0.04
COC(=O)Nc1nc2ccc(SC(C)C)cc2[nH]1 [Methiazole],scaled lipid accumulation score,,≤ 0
CCCSc1ccc2[nH]c(NC(=O)OC)nc2c1 [Albendazole],scaled lipid accumulation score,,0.176
same,scaled lipid accumulation score,[3],≤ 0
same,scaled lipid accumulation score,library stock concentration: 7.5 mM,0.449 and ≤ 0
same,scaled lipid accumulation score,[2],≤ -0.027 and 0.562
CCCSc1ccc2nc(NC(=O)OC)[nH]c2c1 [Albendazole],scaled lipid accumulation score,[2],0.892 (active)
"O=P(O)(O)O[C@H]1[C@H](O)[C@@H](O)[C@H](OP(=O)(O)O)[C@@H](OP(=O)(O)O)[C@H]1O [D-myo-Inositol-1,3,4-triphosphate (sodium salt)]",scaled lipid accumulation score,[1],≤ 0
CNCCCC1c2ccccc2C=Cc2ccccc21 [Protryptyline hydrochloride],scaled lipid accumulation score,library stock concentration: 6.7 mM,0.698
CNCCCC1c2ccccc2C=Cc2ccccc21.Cl [Protriptyline hydrochloride],scaled lipid accumulation score,,1.24 (active)
same,scaled lipid accumulation score,[2],0.911 (active)
Nc1nc(OCC2CCCCC2)c2[nH]cnc2n1,scaled lipid accumulation score,[2],≤ -0.055
S=P(N1CC1)(N1CC1)N1CC1 [Thiotepa],scaled lipid accumulation score,[2],≤ -0.027
same,scaled lipid accumulation score,library stock concentration: 10.6 mM,≤ 0
CCCCCCCCCCCCCCCCOCC(CO)OC(C)=O (stereo not drawn) [1-Hexadecyl-2-O-acetyl-glycerol],scaled lipid accumulation score,[1],0.035
CC(C)N1Cc2cc(S(C)(=O)=O)ccc2N(CCN2CC=C(c3c[nH]c4cc(F)ccc34)CC2)S1(=O)=O,scaled lipid accumulation score,[2],0.137
C[C@@]1(C(=O)Nc2ccc(F)nc2)CCCN1c1nc(Nc2cc(C3CC3)n[nH]2)c2cccn2n1,scaled lipid accumulation score,[3],≤ 0
same,scaled lipid accumulation score,[2],0.177
NC(=O)N1c2ccccc2CC(=O)c2ccccc21 [Oxcarbazepine],scaled lipid accumulation score,[3],≤ 0
same,scaled lipid accumulation score,library stock concentration: 7.9 mM,≤ 0
same,scaled lipid accumulation score,[2],≤ 0 and ≤ -0.027
CN1CCC(=C2c3ccccc3CCc3sccc32)CC1 [Pizotifen Malate],scaled lipid accumulation score,[3],0.473
CN1CCC(=C2c3ccccc3CC(=O)c3sccc32)CC1.O=C(O)/C=C/C(=O)O [Ketotifen fumarate],scaled lipid accumulation score,[2],0.913 (active)
CN1CCC(=C2c3ccccc3CCc3sccc32)CC1.O=C(O)CC(O)C(=O)O [Pizotifen Malate],scaled lipid accumulation score,[2],1.32 (active)
CN1CCC(=C2c3ccccc3CC(=O)c3sccc32)CC1 [Ketotifen fumarate],scaled lipid accumulation score,,0.627
same,scaled lipid accumulation score,[4],0.276
same,scaled lipid accumulation score,[2],0.172 and 0.737
NC(=O)N1c2ccccc2CC(=O)c2ccccc21 [Trileptal],scaled lipid accumulation score,[2],≤ 0
CN1CCC(=C2c3ccccc3CCc3sccc32)CC1 [Pizotyline malate],scaled lipid accumulation score,[4],0.792
CN1CCC(=C2c3ccccc3CCc3sccc32)CC1 [Pizotifen malate],scaled lipid accumulation score,,0.782
CN1CCC(=C2c3ccccc3CC(=O)c3sccc32)CC1,scaled lipid accumulation score,[2],0.593
CN1CCC(=C2c3ccccc3CCc3sccc32)CC1.O=C(O)/C=C\C(=O)O [Pizotyline],scaled lipid accumulation score,[2],1.2 (active)
CN1CCC(=C2c3ccccc3CC(=O)c3sccc32)CC1 [Ketotifen Fumarate],scaled lipid accumulation score,[3],≤ 0
same,scaled lipid accumulation score,[2],0.576
C[C@@]12C[C@@]3(O)O[C@@H](O1)[C@]1(COC(=O)c4ccccc4)[C@H]3C[C@@]12O[C@@H]1O[C@H](CO)[C@@H](O)[C@H](O)[C@H]1O [Paeoniflorin],scaled lipid accumulation score,[3],≤ 0
same,scaled lipid accumulation score,[2],≤ 0
COCc1c(C(C)C)nc(C(C)C)c(/C=C/[C@@H](O)C[C@@H](O)CC(=O)O)c1-c1ccc(F)cc1 [Cerivastatin],scaled lipid accumulation score,library stock concentration: 4.4 mM,0.228
COCc1c(C(C)C)nc(C(C)C)c(/C=C/[C@@H](O)C[C@@H](O)CC(=O)O)c1-c1ccc(F)cc1,scaled lipid accumulation score,[2],0.271

# — the supplement of paper PMC9135407
